# Sampled rows, rich in hits. Any-hit rate of the full collection: about 1.8%.
# GSIS activator: GLuc luminescence reporter in INS-1E cells, primary screen for activators of glucose-dependent secretion of insulin; 370,000 tested, 0.61% active; INS-1E GLuc reporter insulin secretion, 2-3 h; AID 743287; activation, % at 16.6 µM;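 active = lowest replicate activation of at least 40%, so every replicate reaches that level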;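 note: 0% = median of neutral control wells and 100% = median of IBMX positive control wells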
# ABCB6 inh 2: inhibitors of human ABC transporter ABCB6. Q9NP58. K562-ABCB6 porphyrin accumulation, flow cytometry, 1 h; hits give low values. fluorescence ratio to DMSO, % at 10 µM. 360,000 tested, 0.19% active. AID 602162;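 active = fluorescence ratio to DMSO below 75%, the collection mean minus 3 SD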;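 note: signal is porphyrin accumulated inside mitochondria; 100% equals median channel fluorescence of DMSO control wells; lower ratio means ABCB6 inhibition with less porphyrin fluorescence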
# Target sequence (Q9NP58 whole entry, looked up): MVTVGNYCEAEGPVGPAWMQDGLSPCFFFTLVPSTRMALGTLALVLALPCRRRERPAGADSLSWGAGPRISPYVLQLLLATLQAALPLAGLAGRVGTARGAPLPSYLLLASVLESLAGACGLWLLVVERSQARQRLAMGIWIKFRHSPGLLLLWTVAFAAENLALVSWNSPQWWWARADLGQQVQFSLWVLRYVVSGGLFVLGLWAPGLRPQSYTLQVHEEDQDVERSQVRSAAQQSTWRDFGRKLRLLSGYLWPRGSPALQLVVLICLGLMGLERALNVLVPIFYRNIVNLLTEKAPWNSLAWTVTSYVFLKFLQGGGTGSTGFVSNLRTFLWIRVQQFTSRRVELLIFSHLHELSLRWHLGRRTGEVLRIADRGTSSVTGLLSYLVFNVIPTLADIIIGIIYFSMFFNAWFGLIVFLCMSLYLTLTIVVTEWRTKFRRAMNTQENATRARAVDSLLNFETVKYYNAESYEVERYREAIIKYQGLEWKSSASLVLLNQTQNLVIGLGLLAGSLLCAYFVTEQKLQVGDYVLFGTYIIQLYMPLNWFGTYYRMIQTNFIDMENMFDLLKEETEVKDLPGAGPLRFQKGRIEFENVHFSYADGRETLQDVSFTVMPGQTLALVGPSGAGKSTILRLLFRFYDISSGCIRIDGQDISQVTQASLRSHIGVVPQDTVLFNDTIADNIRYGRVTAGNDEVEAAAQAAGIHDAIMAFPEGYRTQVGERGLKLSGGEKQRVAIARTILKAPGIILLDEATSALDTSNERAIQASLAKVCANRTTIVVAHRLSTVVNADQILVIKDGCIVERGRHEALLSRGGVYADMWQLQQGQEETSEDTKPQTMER
# iPSC survival up: increases survival of single human iPS cells; 360,000 tested, 0.044% active; hiPSC single-cell survival, ATPlite luminescence; 100% = ROCK inhibitor wells, 0% = DMSO; survival enhancement, % at 20 µM; in the data active = survival enhancement above about 18%;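 note: cells exposed to compounds for 16 hours before the ATP read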
# ARNT-TACC3 inh: disrupts binding between human ARNT and TACC3 | AlphaScreen His-ARNT PAS-B/GST-TACC3 binding, luminescence; TACC3 fragment carries E629A point mutation | 390,000 tested, 0.66% active | AID 623870 | inhibition, % at 9.99 µM | Q9Y6A5;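 active = mean inhibition of replicates at least 50% and at least half of replicates each reaching 50%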;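 note: 0% = complete ARNT plus TACC3 wells and 100% = ARNT alone without TACC3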
# CendR NRP1 mod: modulators of CendR peptide binding to human neuropilin-1. 360,000 tested, 0.85% active. AID 602438. FAM-RPARPAR peptide binding to NRP-1, fluorescence polarization. inhibition, % at 25 µM;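 active = inhibition or corrected inhibition above about 18%, plus a signal ratio from 0.5 to 1.5, limit read from the data, passing the limit was not always enough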
# ABCB6 blocker 1: human ABCB6 transporter inhibition; shares compounds with ABCB6 inh 2; K562-ABCB6 porphyrin accumulation, flow cytometry, 1 h; hits give low values; ratio response (% of DMSO), % at 10 µM; 700 tested, under 10 active;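 active = repeat-averaged ratio response below 75% of DMSO, the collection mean minus 3 SD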;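 note: median porphyrin fluorescence at 575 nm with 488 nm excitation from mitochondria; lower ratio means less porphyrin signal so ABCB6 inhibition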
# * = called active by the depositor; nt = not tested or not shown.
SMILES,GSIS activator,ABCB6 inh 2,iPSC survival up,ARNT-TACC3 inh,CendR NRP1 mod,ABCB6 blocker 1
CCCC(=O)Nc1ccc2c(c1)Cc1ccccc1-2,1,73*,-1,-6,-1,99
O=C(Nc1nc(-c2ccccn2)cs1)c1ccc(-c2ccccc2F)o1,6,112,0,44,-10,nt
CCN(CC)c1ccc(Nc2cc3n(c(=O)n2)CCc2cc(OC)c(OC)cc2-3)cc1,26,115,-1,nt,-67,nt
CCOC(=O)c1sc2nc(C)cc(-c3ccccc3)c2c1N,22,71*,-1,-89,-5,100
COC(=O)[C@@H]1C[C@@]2(O)[C@H](O)[C@H](O)[C@H](O)C[C@H]2N1Cc1ccc(C(F)(F)F)cc1,-6,72*,2,-3,27*,100
COc1ccccc1-c1nnc(SC/C(O)=C(\C#N)c2nc3ccccc3[nH]2)n1C1CCCCC1,nt,71*,-1,3,-28,102
CC(C)=CCc1c(O)ccc(C(=O)Cc2ccccc2)c1O,nt,64*,-2,-3,1,96
COC(=O)[C@H]1[C@H]2C[C@@H]3c4[nH]c5cc(OC)ccc5c4CCN3C[C@H]2C[C@@H](OC(=O)c2cc(OC)c(OC)c(OC)c2)[C@@H]1OC,nt,113,3,8,-54,nt
CNC[C@H]1Oc2ccc(NS(C)(=O)=O)cc2CC(=O)N(C)C[C@@H]1C,4,nt,nt,nt,nt,nt
CC(=O)Nc1ccc(-c2ccnc3c2CC(C)(C(=O)Nc2cccc(Oc4ccccc4)c2)O3)cc1 (stereo not given),-51,95,-3,nt,6,101
Cc1nc2c(C(=O)N3CCCCC3)cnn2c(C)c1Cc1ccccc1F,-10,96,-3,-23,-19,98
COc1ccc2c3c([nH]c2c1)[C@@H](CO)N(C(=O)C1CC1)CC31CN(Cc2nccs2)C1,10,nt,nt,nt,nt,nt
CCOc1cc(CNc2ccc(O)cc2)ccc1OCc1ccc(Cl)cc1Cl,nt,102,0,40,24,nt
NC(=O)OCC(COC(N)=O)c1ccccc1,-2,300,-1,-3,-11,nt
Cc1cc(NC(=O)CSc2nnnn2-c2ccc(C)c(Cl)c2)no1,15,72*,1,-23,14,99
O=C(CCc1nnc2ccc(N3CCC4(CC3)OCCO4)nn12)N1CCCCC1,-5,97,0,2,10,96
O=[N+]([O-])c1cccc(-c2cnc3ccccc3n2)c1,-14,100,0,-4,7,nt
COc1cc2c(C(=O)N(C)c3ccc(F)cc3)cn(C)c(=O)c2cc1OC,6,14*,-1,-3,-1,99
Cc1ccc(S(=O)(=O)Nc2cccc3c2O[C@@H](CN(C)CC2CC2)[C@H](C)CN([C@H](C)CO)C3=O)cc1,-2,nt,nt,-9,nt,nt
COc1ccc(N2CCN(C(=O)c3cc(-c4ccc(F)cc4)[nH]c3C)CC2)cc1,-1,71*,0,9,-6,101
Cc1cccc(/C=C2\Sc3ccc(C(=O)NCC4CCCO4)cc3N(C)C2=O)c1 (stereo not given),-10,88,0,-1,-6,nt
CC(C)NC(=O)N(C)C[C@H]1OCCCC[C@H](C)Oc2ccc(NS(=O)(=O)c3ccccc3)cc2C(=O)N([C@@H](C)CO)C[C@H]1C,29,nt,nt,6,nt,nt
C[C@H]1CN([C@@H](C)CO)C(=O)c2cc(C#CC3CCCCC3)cnc2O[C@@H]1CN(C)S(=O)(=O)c1ccccc1,-38,nt,nt,9,nt,nt
O=C(NC1CCCC1)N1CC2(C1)[C@H](c1ccccc1)[C@@H](CO)N2CC1CCOCC1,-4,nt,nt,nt,nt,nt
Cc1ccc(C(=O)OCC(=O)c2c[nH]c3ccccc23)cc1S(=O)(=O)N1CCCCC1,-1,70*,2,-3,-11,99
SMILES,GSIS activator,ABCB6 inh 2,iPSC survival up,ARNT-TACC3 inh,CendR NRP1 mod,ABCB6 blocker 1
Cc1cccc(OCC(=O)Nc2sc3c(c2C#N)CCC3)c1,-15,98,3,-5,6,nt
O=C1c2ccccc2S(=O)(=O)N1CCCN1C(=O)c2ccccc2S1(=O)=O,1,97,2,7,-5,nt
Cc1cc(C)cc(OCc2ccc(C(=O)N3N=C(C(F)F)CC3(O)C(F)F)o2)c1 (stereo not given),-22,97,-1,6,1,101
COc1ccc2oc(-c3ccc(NC(=O)c4ccc(N5CCOCC5)c([N+](=O)[O-])c4)cc3)nc2c1,109*,60*,-2,-66,-4,98
COc1cc(OC)cc(C(=O)OCC(=O)Nc2nnc(-c3ccccc3)o2)c1,0,102,0,5,-14,nt
COc1ccnc(CSC(N)=Nc2ccccc2C(F)(F)F)c1,9,97,-1,26,14,nt
COc1ccc(Cl)cc1CN1CCN(c2nc(C)cc(C)c2C#N)CC1,nt,102,2,-3,6,nt
COc1cc2c(cc1OC)C1=C(C#N)CN(CC(=O)O)CN1CC2,-9,102,-1,9,-5,nt
CC1CCN(C(=O)C2CCC(CNS(=O)(=O)c3cccc4cccnc34)CC2)CC1 (stereo not given),-14,101,3,11,-3,nt
C[C@@H]1CN([C@H](C)CO)S(=O)(=O)c2ccc(-c3ccccc3)cc2O[C@H]1CN(C)Cc1cccc(F)c1,9,nt,nt,-6,nt,nt
Cc1ccc(OCC(=O)Nc2ccncc2)cc1C,1,74*,3,nt,-1,99
Cc1cc(=O)n(-c2ccccc2Cl)[nH]1,2,101,-1,-2,11,nt
CN1CCN(C(=O)CCc2nnc3ccc(N4CCC5(CC4)OCCO5)nn23)CC1,0,97,0,-4,0,100
Cc1nc2c(C(=O)NCc3ccco3)cnn2c(C)c1Cc1ccc(F)cc1Cl,-43,72*,0,8,9,100
C[C@@H]1CN(C)C(=O)c2cccc(NS(C)(=O)=O)c2O[C@@H]1CN(C)C,16,nt,nt,nt,nt,nt
COc1ccccc1-c1cc2nc(NCCOc3ccccc3)ccn2n1,nt,61*,2,nt,10,104
Cc1cc(C)c2c(=O)n(CC(=O)N3CCC(N4CCCCC4)CC3)sc2n1,nt,94,16,-9,14,nt
C=C1CCN([C@@H](Cc2ccccc2)C(=O)O)S(=O)(=O)c2ccccc21,6,92,2,-3,13,nt
COc1ccc(CC(N)c2csc(NC(=O)c3ccccc3)n2)cc1 (stereo not given),nt,71*,-3,nt,-27,103
C[C@H]1CN([C@@H](C)CO)C(=O)c2cc(NC(=O)C3CCCCC3)ccc2O[C@H]1CN(C)Cc1ccc(Cl)c(Cl)c1,-7,nt,nt,0,nt,nt
O=C(Oc1ccc2c(=O)c(Oc3ccc4ccccc4c3)coc2c1)c1cncc(Br)c1,11,73*,0,nt,2,102

# Assay outcomes: PubChem, several laboratories
